Test results as given in PubChem BioAssay.
The source made the active and inactive calls.

Assays:
[1] = binders of probe aFSTL3 on microarray, primary screen, stem cell growth factor project, biochemical, small-molecule microarray, fluorescence 635/667 (AID 1064); settings: higher = more signal;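 further: measures binding of the biotinylated anti-FSTL3 antibody to printed compounds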
[2] = binders from COS7 lysate, DM2A8 probe, primary screen, torsin A project, cell lysate, small-molecule microarray, fluorescence 635/667 (AID 1065); settings: higher = more signal, COS7 lysate expressing mutant human TOR1A
[3] = binders of probe aFGF2 on microarray, primary screen, stem cell growth factor project, biochemical, small-molecule microarray, fluorescence 635/667 (AID 1067); settings: higher = more signal;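 further: measures binding of biotinylated aFGF2 protein to printed compounds on slides; z-score merges feature fluorescence and signal-to-noise across triplicate slides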
[4] = binders of probe aFGF10 on microarray, primary screen, stem cell growth factor project, biochemical, small-molecule microarray, fluorescence 635/667 (AID 1071); settings: higher = more signal;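 further: score merges 667 nm spot intensity and signal to noise from triplicate slides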
[5] = target: Neurogenic locus notch homolog protein 2 (Homo sapiens) (UniProt Q04721); assay: Notch2 binders on small-molecule microarrays, primary screen, biochemical, small-molecule microarray, 635 nm fluorescence, stem cell growth factors (AID 1073); settings: Notch2 binding, higher = more signal
Chain of Neurogenic locus notch homolog protein 2 (Homo sapiens) (Q04721 whole entry, looked up, canonical isoform): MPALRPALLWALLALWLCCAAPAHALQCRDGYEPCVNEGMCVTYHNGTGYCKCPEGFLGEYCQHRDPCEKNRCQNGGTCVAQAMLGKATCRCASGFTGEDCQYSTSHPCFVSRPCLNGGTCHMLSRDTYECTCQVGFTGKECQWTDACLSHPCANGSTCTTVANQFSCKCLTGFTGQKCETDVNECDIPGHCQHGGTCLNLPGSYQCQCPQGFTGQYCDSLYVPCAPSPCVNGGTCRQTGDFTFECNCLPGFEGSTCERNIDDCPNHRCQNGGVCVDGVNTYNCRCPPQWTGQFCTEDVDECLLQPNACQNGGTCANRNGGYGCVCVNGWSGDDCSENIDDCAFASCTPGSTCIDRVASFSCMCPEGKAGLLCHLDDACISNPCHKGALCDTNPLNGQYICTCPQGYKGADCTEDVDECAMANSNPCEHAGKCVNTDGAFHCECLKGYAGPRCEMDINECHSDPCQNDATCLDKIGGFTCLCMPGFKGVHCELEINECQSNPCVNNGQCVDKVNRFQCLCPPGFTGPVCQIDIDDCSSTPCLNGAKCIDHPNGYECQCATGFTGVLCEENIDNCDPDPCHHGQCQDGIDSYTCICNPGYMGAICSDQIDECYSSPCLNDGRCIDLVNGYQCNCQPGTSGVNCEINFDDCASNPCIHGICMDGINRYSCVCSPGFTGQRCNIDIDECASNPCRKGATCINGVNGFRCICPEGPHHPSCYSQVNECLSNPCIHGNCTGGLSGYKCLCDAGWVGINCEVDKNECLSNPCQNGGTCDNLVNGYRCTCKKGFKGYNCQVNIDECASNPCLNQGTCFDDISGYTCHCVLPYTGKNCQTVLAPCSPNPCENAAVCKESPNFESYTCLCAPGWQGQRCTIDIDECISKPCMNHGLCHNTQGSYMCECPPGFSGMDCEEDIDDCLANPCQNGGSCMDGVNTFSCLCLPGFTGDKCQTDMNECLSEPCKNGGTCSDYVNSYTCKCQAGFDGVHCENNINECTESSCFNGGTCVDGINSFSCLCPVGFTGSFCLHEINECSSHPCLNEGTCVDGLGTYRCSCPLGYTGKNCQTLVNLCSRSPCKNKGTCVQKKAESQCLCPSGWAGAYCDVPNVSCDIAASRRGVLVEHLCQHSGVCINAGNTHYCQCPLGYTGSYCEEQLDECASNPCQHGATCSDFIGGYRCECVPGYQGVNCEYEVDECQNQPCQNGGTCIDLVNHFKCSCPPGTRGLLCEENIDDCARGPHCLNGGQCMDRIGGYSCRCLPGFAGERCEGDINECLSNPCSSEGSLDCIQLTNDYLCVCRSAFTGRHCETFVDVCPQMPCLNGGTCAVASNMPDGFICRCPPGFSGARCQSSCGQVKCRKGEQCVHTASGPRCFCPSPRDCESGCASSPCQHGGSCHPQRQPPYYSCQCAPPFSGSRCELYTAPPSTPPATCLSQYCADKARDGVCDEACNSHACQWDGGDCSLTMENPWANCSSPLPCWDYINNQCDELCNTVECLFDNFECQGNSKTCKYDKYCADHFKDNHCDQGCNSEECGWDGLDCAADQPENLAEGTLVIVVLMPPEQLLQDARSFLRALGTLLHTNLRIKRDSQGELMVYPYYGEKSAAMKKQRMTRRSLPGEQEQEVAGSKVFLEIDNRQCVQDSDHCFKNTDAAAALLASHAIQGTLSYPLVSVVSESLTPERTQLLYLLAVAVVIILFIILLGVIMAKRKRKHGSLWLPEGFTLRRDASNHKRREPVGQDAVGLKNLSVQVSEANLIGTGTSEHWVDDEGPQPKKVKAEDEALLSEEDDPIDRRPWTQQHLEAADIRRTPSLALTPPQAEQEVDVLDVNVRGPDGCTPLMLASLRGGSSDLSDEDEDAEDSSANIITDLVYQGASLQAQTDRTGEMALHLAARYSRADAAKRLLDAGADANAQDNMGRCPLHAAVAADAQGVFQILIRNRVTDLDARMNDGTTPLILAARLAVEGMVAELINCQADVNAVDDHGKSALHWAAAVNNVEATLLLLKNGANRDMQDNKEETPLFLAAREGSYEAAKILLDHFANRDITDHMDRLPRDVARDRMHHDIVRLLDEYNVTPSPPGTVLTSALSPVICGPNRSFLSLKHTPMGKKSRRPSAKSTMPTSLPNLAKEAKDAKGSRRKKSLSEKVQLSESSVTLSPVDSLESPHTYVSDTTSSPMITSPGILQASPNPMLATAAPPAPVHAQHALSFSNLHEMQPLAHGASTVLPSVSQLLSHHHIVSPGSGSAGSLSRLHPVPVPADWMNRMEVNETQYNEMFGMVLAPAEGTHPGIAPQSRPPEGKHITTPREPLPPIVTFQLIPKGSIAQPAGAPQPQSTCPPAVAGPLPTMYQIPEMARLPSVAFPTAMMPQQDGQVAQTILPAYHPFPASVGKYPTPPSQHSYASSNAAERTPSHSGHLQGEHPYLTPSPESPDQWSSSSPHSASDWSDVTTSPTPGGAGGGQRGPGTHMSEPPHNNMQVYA

[6] = target: Pro-neuregulin-1, membrane-bound isoform (Homo sapiens) (UniProt Q02297); assay: NRG1 binders on small-molecule microarrays, primary screen, psychiatric disease protein project, biochemical, small-molecule microarray, fluorescence 635/667 (AID 1075); settings: NRG1 binding, 635 nm fluorescence, higher = more signal;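 further: score combines 667 nm spot fluorescence with signal to noise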
Chain of Pro-neuregulin-1, membrane-bound isoform (Homo sapiens) (Q02297 whole entry, looked up, the tested form may be a part, canonical isoform): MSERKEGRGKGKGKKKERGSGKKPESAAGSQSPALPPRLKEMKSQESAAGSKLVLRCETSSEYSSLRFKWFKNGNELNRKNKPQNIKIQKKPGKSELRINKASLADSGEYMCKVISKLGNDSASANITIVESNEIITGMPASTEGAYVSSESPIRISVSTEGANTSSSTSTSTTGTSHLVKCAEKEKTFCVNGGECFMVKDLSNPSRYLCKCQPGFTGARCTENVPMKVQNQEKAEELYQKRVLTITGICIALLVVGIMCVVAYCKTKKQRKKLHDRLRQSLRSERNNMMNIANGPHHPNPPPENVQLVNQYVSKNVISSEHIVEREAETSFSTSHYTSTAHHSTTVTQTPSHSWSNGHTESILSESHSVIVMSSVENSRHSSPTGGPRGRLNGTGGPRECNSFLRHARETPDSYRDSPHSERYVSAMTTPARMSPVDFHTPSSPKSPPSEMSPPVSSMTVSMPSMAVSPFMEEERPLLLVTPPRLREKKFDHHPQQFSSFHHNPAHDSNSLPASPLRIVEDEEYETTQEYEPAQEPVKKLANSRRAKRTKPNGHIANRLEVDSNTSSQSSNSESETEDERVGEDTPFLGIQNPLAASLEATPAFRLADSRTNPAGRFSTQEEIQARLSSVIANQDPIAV

[7] = test system: Neuregulin-1 EGF-like domain; assay: binders of neuregulin-1 EGF-like domain, primary screen, biochemical, small-molecule microarray, 635 nm fluorescence (AID 1081); settings: small-molecule microarray binding, higher = more signal;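 further: binding of the protein to compounds printed on small-molecule microarray slides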
[8] = FRG1 promoter luciferase signal modulators, primary screen, FRG1 inhibition for FSHD, cell-based, C2C12 myotubes, firefly/Renilla luciferase, luminescence (AID 1084); settings: higher = more signal, called active from +8 up or from −8 down
[9] = binders of probe aFST on microarray, primary screen, stem cell growth factor project, biochemical, small-molecule microarray, fluorescence 635/667 (AID 1086); settings: higher = more signal;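 further: score merges 667 nm fluorescence with signal-to-noise of each printed compound spot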
[10] = binders of probe aHhip on microarray, primary screen, stem cell growth factor project, biochemical, small-molecule microarray, fluorescence 635/667 (AID 1087); settings: higher = more signal;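 further: score merges spot fluorescence at 667nm with spot signal to noise ratio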

SMILES	composite z-score [1]	composite z-score [2]	composite z-score [3]	composite z-score [4]	composite z-score [5]	composite z-score [6]	composite z-score [7]	z-score [8]	composite z-score [9]	composite z-score [10]
C[N+](C)(C)CCCCCCNC(=O)[C@H]1C[C@H]2C(=O)NCC(=O)N2[C@H]1c1ccc(O)cc1	-0.411	0.71	-0.0973	0.776	0.0422	1.52	1.17	4.03 (inactive)	0.358	-0.744
C=CC[C@@]1(C(=O)N2CCOCC2)N=C(c2ccc(OCCCO)cc2)O[C@@H]1c1ccccc1CN=[N+]=[N-]	-0.0448	0.326	0.141	1.01	1.62	1.53	1.15	-1.21 (inactive)	1.17	0.0722
C=CCOC(=O)[C@H]1[C@@H]2C(=O)O[C@@H](c3ccccc3)[C@@H](c3ccccc3)N2[C@@H](c2ccc(OCCOC(=O)[C@@H]3C[C@@H]4C(=O)N5CCC[C@H]5C(=O)N4[C@@H]3c3ccc(O)cc3)cc2)[C@]12C(=O)Nc1ccc(I)cc12	0.011	-0.123	-0.201	0.126	0.344	0.929	0.718	0.308 (inactive)	-0.0935	-0.367
O=C1OCC=C[C@H]2OC34C=CCN(Cc5ccccc5)C(=O)[C@H]3N(CCCCCCO)C(=O)[C@@H]4[C@@H]12 (stereo not given in full)	0.329	-0.443	-0.191	-0.0166	-0.812	0.273	1.12	-0.843 (inactive)	-0.474	-0.249
O=C1NC(=O)C2C1C=CC(C(O)c1c(F)cccc1Cl)N2Nc1ccc(Cl)cc1Cl (stereo not given)	1.38	1.79	0.0389	0.424	1.29	1.37	1.17	-1.03 (inactive)	1.22	-0.216
C=C(/C(=C/C[C@H](OC(C)=O)c1ccccc1OCCO)c1cc(C(=O)OC)ccc1OC)C(C)C	-0.243	-0.415	-0.0222	0.826	-0.0413	0.0648	1.09	-0.976 (inactive)	-0.36	0.126
Cc1ccc(S[C@]2(C(=O)NCC(F)(F)F)CC(=O)N(Cc3ccccc3)[C@@H]2c2ccc(CO)cc2I)cc1	0.512	0.156	-0.0502	0.284	0.0341	1.82	0.923	-0.646 (inactive)	0.164	-0.236
CCCCC(O)C1C=CC2C(=O)N(c3ccccc3)C(=O)C2N1Nc1ccc(C(C)C)cc1 (stereo not given)	-0.158	-0.534	0.0662	0.47	1.44	1.85	0.697	-0.875 (inactive)	1.13	-0.217
CN1C(=O)C2C=CC(C(O)C#Cc3ccccc3)N(Nc3ccccc3)C2C1=O (stereo not given)	0.247	0.161	0.111	1.17	1.7	1.86	1.3	2.29 (inactive)	1.71	-0.0024
COCCCNC(=O)[C@@]1(Sc2ccc(C)cc2)CC(=O)N(C2CCCCC2)[C@@H]1c1ccc(CO)cc1	0.863	-0.596	0.0019	0.0381	-0.957	-0.113	-0.119	-0.721 (inactive)	-0.37	-0.191
COCCOC(=O)N1C(=O)[C@@]2(c3cc(C#CCCO)ccc31)[C@H](c1ccccc1OCCO)N1[C@H](c3ccccc3)[C@H](c3ccccc3)OC(=O)[C@H]1[C@@H]2C(=O)Nc1nc2ccccc2s1	0.406	1.13	-0.0066	0.662	1.42	1.51	1.31	1.47 (inactive)	0.617	-0.254
CC1=C[C@@]2(CO)C(=O)[C@]3(CO3)[C@@H]1[C@H]1[C@]2(C)C=C(CO)C(=O)[C@]12CO2	-0.457	-0.42	-0.0782	0.345	0.31	0.194	0.677	-1.35 (inactive)	0.614	0.459
O=C1C2C=CC(C(O)c3ccc(Br)cc3)N(Nc3ccccc3F)C2C(=O)N1c1ccccc1 (stereo not given)	-0.436	0.536	0.0181	0.178	0.776	1.11	1.06	-1.55 (inactive)	0.68	-0.0346
CO[C@]12C=C(Br)[C@@H](C[C@@H]1c1cccc(C)c1)[C@@]1(CO1)C2=O	-0.233	0.0322	-0.0718	0.211	-0.217	0.518	0.0046	1.22 (inactive)	-0.221	-0.0708
CCOc1cc(C(O)C2C=CC3C(=O)N(C)C(=O)C3N2Nc2ccccc2)ccc1O (stereo not given)	-0.329	0.101	0.0827	0.305	1.46	1.78	1.49	0.55 (inactive)	0.472	0.24
CCCNC(=O)[C@@H]1c2ccccc2C(=O)N(C(C)C)[C@H]1c1ccc(CO)cc1	0.277	-0.638	-0.112	-0.303	-0.664	1.23	1.2	-0.273 (inactive)	0.103	-0.271
Cc1ccc(S[C@]2(C(=O)NCC(F)(F)F)CC(=O)N(Cc3ccccc3C(F)(F)F)[C@@H]2c2ccc(CO)cc2I)cc1	0.52	-0.893	-0.157	-0.954	-1.15	-0.12	0.124	-1.24 (inactive)	-0.818	-0.236
NC(=O)NCC#Cc1ccc2c(c1)[C@]1(C(=O)N2)[C@H](C(=O)NC[C@H](O)c2ccccc2)[C@H]2C(=O)O[C@H](c3ccccc3)[C@H](c3ccccc3)N2[C@@H]1c1ccc(OCCO)cc1	0.565	0.699	-0.031	0.852	0.103	0.897	0.537	1.71 (inactive)	0.0377	-0.131
COc1ccc(NC(=O)O[C@H]2[C@H](OC(=O)Nc3ccccc3)[C@@H](OC(=O)Nc3ccccc3)[C@@H](OC)O[C@@H]2CO)cc1	-0.279	0.672	-0.017	1.27	0.754	1.6	1.26	0.329 (inactive)	0.23	-0.0618
O=C(NCC(F)(F)F)[C@@H]1c2ccccc2C(=O)N(Cc2ccc(OC(F)(F)F)cc2)[C@H]1c1ccc(CO)cc1	-0.0966	0.661	-0.0595	0.41	0.8	1.33	1.1	-1.76 (inactive)	0.208	-0.25
C=C(CCCC)/C(=C/C[C@@H](OC(=O)c1ccncc1)c1ccccc1OCCO)c1cnc2ccccc2c1	-0.5	0.517	0.165	1.17	1.33	0.611	1.04	-1.53 (inactive)	0.574	0.469
COC(=O)CCCCCCC(=O)Nc1ccc(NC(=O)CCCC[P+](c2ccccc2)(c2ccccc2)c2ccccc2)cc1	-0.493	0.725	-0.0639	0.695	0.336	-0.31	0.166	0.789 (inactive)	0.352	-0.0296
O=C(NCc1ccccc1)[C@@H]1c2ccccc2C(=O)N(Cc2ccccc2C(F)(F)F)[C@H]1c1ccc(CO)cc1	-0.234	0.55	-0.0451	-0.0459	-0.927	0.48	1.25	-3.23 (inactive)	-0.428	-0.293
CCOC(=O)C[C@H]1[C@H](OC(=O)c2cc3ccccc3oc2=O)[C@@H](NC(=O)c2ccc(-c3ccccc3)cc2)c2cc(OCCCO)ccc2N1C(=O)c1ccc2ccccc2n1	-0.494	0.804	-0.0563	0.684	0.652	0.751	1.03	-0.185 (inactive)	0.619	-0.0994
O=C1O[C@H](c2ccccc2)[C@H](c2ccccc2)N2[C@H]1[C@@H](C(=O)Nc1nc3ccccc3s1)[C@]1(C(=O)Nc3ccccc31)[C@H]2c1ccc(OCCO)cc1	-0.401	0.292	-0.0734	0.452	1.31	1.29	1.11	3.35 (inactive)	0.778	0.0854
O=C(CS)NCCCCCNC(=O)[C@@H]1C[C@@H]2C(=O)N3CCC[C@H]3C(=O)N2[C@@H]1c1cccc(OCCO)c1	0.511	1.59	-0.106	0.051	-0.377	1.19	1.43	0.174 (inactive)	-0.599	-0.166
COc1ccc(C#Cc2ccc3c(c2)[C@]2(C(=O)N3)[C@H](c3ccc(O)cc3)N3[C@H](c4ccccc4)[C@H](c4ccccc4)OC(=O)[C@H]3[C@@H]2C(=O)O)cc1	-0.789	0.413	-0.161	0.831	0.761	0.555	1.13	-0.471 (inactive)	-0.541	-1.08
CCCCC=C[C@@H](NC(=O)c1ccc(-c2ccccc2)cc1)c1ccccc1	-0.0095	-0.0424	-0.021	0.457	1.44	1.55	0.739	0.61 (inactive)	0.517	0.21
COC(=O)C(CC#Cc1ccc2c(c1)[C@]1(C(=O)N2)[C@H](c2ccccc2OCCO)N2[C@H](c3ccccc3)[C@H](c3ccccc3)OC(=O)[C@H]2[C@@H]1C(=O)NC[C@H](O)c1ccccc1)C(=O)OC	-0.881	0.711	-0.0307	0.767	0.982	1.36	1.25	-1.42 (inactive)	-0.158	-0.4
CCC[C@@H]1C[C@@]1(CCC)[C@@H](NC(=O)OCc1ccccc1)c1ccc(-c2ccccc2)cc1	0.49	-0.602	0.0572	-0.68	-0.527	-0.271	-0.76	-1.93 (inactive)	-0.294	3.09
